Test results as given in PubChem BioAssay AID463173 (ICCB-Longwood Screening Facility, Harvard Medical School, 2010).
The campaign covered roughly 52,000 compounds. About 1,700 (3.3%) were called active. What follows is part of a selection rich in actives, with near analogues and random picks from the rest. Values without a mark were called inactive. Cut-off read from the data, not from the text of the source: active = survival mostly below about 52% (no sharp cut-off); inactive = mostly above about 56%.

What follows are compounds tested on Wild type (assay: growth inhibition of S. aureus wild type versus tarO mutant, primary screen, teichoic acid synthesis inhibitors, RN4220, OD600 (AID 463173)). Details: S. aureus RN4220 wild type/DeltatarO growth, OD600, 18 h, active compounds read low, screened at 18.75 µg/mL (by protocol).

Question: Which survival does the source give for `CCCCOc1ccc(C(=O)NCCS(=O)(=O)N2CCN(c3ccc(F)cc3)CC2)cc1` here?
Answer: 65%

Question: Which survival does the source give for `Cc1ccc(CCNC(=O)c2cc3c(s2)-c2ccccc2OC3)cc1` here?
Answer: 95%

Question: For `Cc1c(C(=O)N2CCC(C)CC2)c(S(=O)(=O)NCc2ccc(Cl)cc2)c(C)n1C`, which survival is on record?
Answer: 133%

Question: How did the survival turn out when `Cc1ccc(C(=O)/C=C/c2cn(CC(O)CN3CCc4ccccc43)c3ccccc23)cc1` (stereo unspecified) was run?
Answer: 76%

Question: Which survival does the source give for `NC(=O)c1c(NC(=O)c2noc3c2CCCC3)sc2c1CCCC2` here?
Answer: 73%

Question: With `CCOC(=O)c1cnc2ccc(C(=O)OC)cc2c1Nc1ccccc1CC` as the compound, how does the survival read?
Answer: -1% (active)

Question: With `Cc1ccc(NC(=O)CCC(=O)N2Cc3ccccc3Oc3ncccc32)cc1Cl` as the compound, how does the survival read?
Answer: 82%

Question: `COc1ccc2cc3cc(C(=O)NCc4ccc(C)cc4)oc3nc2c1` was tested. Which survival did it give?
Answer: 89%

Question: Which survival does the source give for `CCn1c(SCC(=O)N(C2CCCCC2)C2CCCCC2)nnc1C(C)C` here?
Answer: 100%

Question: With `Cc1ccc(CCNc2nc3ccccc3c3nc(-c4ccccc4)nn23)cc1` as the compound, how does the survival read?
Answer: 73%

Question: Which survival does the source give for `Cc1ccccc1CNC(=O)c1ccc2c(c1)c(C)c(C)n2C` here?
Answer: 58%

Question: With `O=C(NCc1ccccc1)c1ccc2nc(CCc3ccccc3)oc2c1` as the compound, how does the survival read?
Answer: -3% (active)

Question: `COc1ccc(-c2cc(C(F)(F)F)nc(SCC(=O)NCc3ccc(F)cc3)n2)cc1` was tested. Which survival did it give?
Answer: 90%

Question: How did the survival turn out when `CN(C)CCN(Cc1ccco1)C(=O)c1cc2c(s1)-c1ccccc1OC2` was run?
Answer: 70%

Question: For `COc1ccc(OCC(=O)OCc2cc(=O)n3cc(C)sc3n2)cc1`, which survival is on record?
Answer: 1% (active)

Question: For `O=S(=O)(c1ccccc1)n1nc(-c2ccccc2)nc1NCc1ccc(Cl)cc1`, which survival is on record?
Answer: 73%

Question: `CC(C)(C)n1cnc2cc(NCc3ccccc3Cl)ccc21` was tested. Which survival did it give?
Answer: 8% (active)

Question: With `COc1ccc(N2CCN(C(=O)c3oc4ccccc4c3NC(=O)c3ccccc3OC)CC2)cc1` as the compound, how does the survival read?
Answer: 129%

Question: Which survival does the source give for `COc1ccc(-c2cc(C(F)(F)F)nc(NCc3ccc(Cl)cc3)n2)cc1` here?
Answer: -3% (active)

Question: With `O=C(Nc1cccc(C(=O)OCc2cc(=O)n3nc(C4CC4)sc3n2)c1)c1ccccc1` as the compound, how does the survival read?
Answer: 1% (active)

Question: How did the survival turn out when `O=C1CC2CCCC(CN1)N2CC(=O)NCc1ccco1` (stereo unspecified) was run?
Answer: 104%

Question: With `CCSc1nc2sc3c(c2c(=O)n1-c1ccc(C)c(Cl)c1)CCN(C(C)=O)C3` as the compound, how does the survival read?
Answer: 70%

Question: Which survival does the source give for `CC1(C)CC(=O)c2cc(C(=O)Nc3ccc(Br)cc3)c(=O)n(-c3ccc(Cl)cc3)c2C1` here?
Answer: 74%

Question: `CCOC(=O)c1cnc2ccc(OC)cc2c1NCCc1ccc(OC)c(OC)c1` was tested. Which survival did it give?
Answer: 78%

Question: `CCCNC(=O)CSc1nc(-c2ccccc2)cc(C(F)(F)F)n1` was tested. Which survival did it give?
Answer: 112%

Question: Which survival does the source give for `CC(=O)c1ccc(NC(=O)Cn2nc(C(F)(F)F)c3c2CCC3)cc1` here?
Answer: 66%

Question: `CCCCN(CCCNC(=O)c1c(C)oc2nc[nH]c(=O)c12)Cc1ccccc1` was tested. Which survival did it give?
Answer: 71%

Question: `CCC(C(=O)NCCc1ccc(OC)c(OC)c1)n1nc(C)c2sc3ccccc3c2c1=O` (stereo unspecified) was tested. Which survival did it give?
Answer: 79%

Question: Which survival does the source give for `O=c1cc(O)n(-c2ccccc2)c(=S)[nH]1` here?
Answer: 99%

Question: `Cc1cc(Cl)ccc1NC(=O)CN1C(=O)CSc2ccc(S(=O)(=O)N(C)C)cc21` was tested. Which survival did it give?
Answer: 68%

Question: For `Cc1cccc(-c2cc3nc(-c4ccccc4)cc(=O)n3[nH]2)c1`, which survival is on record?
Answer: 93%

Question: With `CCCN1Cc2cccc(C(=O)Nc3ccc(C(C)=O)cc3)c2C1=O` as the compound, how does the survival read?
Answer: 89%

Question: With `Cc1ccc(CNC(=O)C2CCN(S(=O)(=O)N3CCC(C)CC3)CC2)cc1` as the compound, how does the survival read?
Answer: 77%

Question: `CCOc1ccc(-c2cnc(NCc3cccc(Cl)c3)n2C)cc1` was tested. Which survival did it give?
Answer: 52%

Question: Which survival does the source give for `Cc1cccc(C(=O)N2CCc3cc(CNC(=O)c4cc5ccccc5[nH]4)ccc32)c1` here?
Answer: 72%

Question: With `COc1cc(OC)c(NC(=O)c2nn(C)c3c2COc2ccccc2-3)cc1Cl` as the compound, how does the survival read?
Answer: 111%

Question: `Cc1c(-c2nnc(SCC(=O)Nc3ccc(Br)cc3)o2)nnn1-c1ccc(F)cc1` was tested. Which survival did it give?
Answer: 80%

Question: With `Cn1c(=O)sc2cc(NS(=O)(=O)c3ccc(C(C)(C)C)cc3)ccc21` as the compound, how does the survival read?
Answer: 73%

Question: For `COc1ccc(-c2cc(OC(=O)c3cccc(Cl)c3)c3c(C)oc(C)c3c(=O)c2)cc1OC`, which survival is on record?
Answer: 76%

Question: For `CC1=C(C#N)C(NC(=O)c2ccccc2Cl)(C(F)(F)F)C(=O)N1` (stereo unspecified), which survival is on record?
Answer: 139%

Question: How did the survival turn out when `CC1=C(C(=O)OC2CCCC2)C(c2cccc(Cl)c2Cl)CC(=O)N1` (stereo unspecified) was run?
Answer: 90%

Question: For `O=C(Cc1cccs1)NC1CC(=O)N(c2ccccc2)C1` (stereo unspecified), which survival is on record?
Answer: 78%

Question: Which survival does the source give for `COc1ccc2c(Sc3ccccc3)c(C(=O)NCCCN3CCCCC3)[nH]c2c1` here?
Answer: 73%

Question: Which survival does the source give for `CCc1nc2nc(C)cc(Nc3ccc(OC)cc3OC)n2n1` here?
Answer: 75%

Question: Which survival does the source give for `CCOC(=O)C1CCCN(C(=O)c2ccc(OCC)cc2)C1` (stereo unspecified) here?
Answer: 117%

Question: How did the survival turn out when `Cc1cccc(N2CCN(C(=O)c3cc(S(=O)(=O)N4CCC(C)CC4)cn3C)CC2)c1C` was run?
Answer: 49%

Question: With `CC1CCN(c2nc(-c3ccc(C(C)(C)C)cc3)nc3ccccc23)CC1` as the compound, how does the survival read?
Answer: 3% (active)

Question: How did the survival turn out when `O=C(CSc1nc(-c2ccccc2)cc(=O)[nH]1)c1ccccc1` was run?
Answer: 119%

Question: Which survival does the source give for `Cc1c(Cl)cccc1NC(=O)CC(c1ccc(F)cc1)N1Cc2ccccc2C1=O` (stereo unspecified) here?
Answer: 10% (active)

Question: For `CC1CCN(C(=O)c2c(NC(=O)c3ccccc3F)sc3c2CCC(C(C)(C)C)C3)CC1` (stereo unspecified), which survival is on record?
Answer: -2% (active)

Question: For `CC(C)Sc1ncc(Cl)c(C(=O)Nc2ccc(S(=O)(=O)N(C)c3ccccc3)cc2)n1`, which survival is on record?
Answer: 78%

Question: Which survival does the source give for `Cc1cccc(-n2ncc3c(Nc4ccc(Oc5ccc(Cl)cc5)cc4)ncnc32)c1` here?
Answer: 88%

Question: Which survival does the source give for `Cc1cccc(CSc2nnc3[nH]c(=O)cc(-c4ccccc4)n23)c1` here?
Answer: 80%

Question: `Cc1nn(C(=O)COc2ccc(Cl)cc2)c(C)c1Sc1ccccc1` was tested. Which survival did it give?
Answer: 88%

Question: Which survival does the source give for `CCN(C(=O)CSc1nnc(-c2cc(OC)c(OC)c(OC)c2)o1)c1ccccc1` here?
Answer: 87%

Question: `CCN(C(=O)CSc1nc2ccccc2n1CC(=O)Nc1ccccc1C)c1ccccc1` was tested. Which survival did it give?
Answer: -6% (active)

Question: With `Cc1ccc(-c2nc3ccc(Cl)cn3c2Nc2ccc3c(c2)OCCO3)o1` as the compound, how does the survival read?
Answer: 88%

Question: For `CCCCc1c(C)nc2c(-c3ccc(Cl)cc3)c(C)[nH]n2c1=O`, which survival is on record?
Answer: -13% (active)

Question: `O=C(NCCCN1CCN(c2ccccc2)CC1)c1nnc(Cc2ccc(F)cc2)o1` was tested. Which survival did it give?
Answer: 98%

Question: `CCc1ccc(NS(=O)(=O)c2ccc3[nH]cc(C(=O)N(C)Cc4ccco4)c(=O)c3c2)cc1` was tested. Which survival did it give?
Answer: 85%

Question: With `COc1cc(C)c(Cl)cc1S(=O)(=O)NCCc1c(C)[nH]c2ccccc12` as the compound, how does the survival read?
Answer: 73%

Question: How did the survival turn out when `CCC(=O)C1=C(c2ccc(C)cc2)N(C(=O)CC)n2c(nnc2C2CCCCC2)S1` was run?
Answer: 76%

Question: With `CCOC(=O)c1c(S(=O)(=O)N2CCCC(C(=O)Nc3ncccc3C)C2)c(C)n(C)c1C` (stereo unspecified) as the compound, how does the survival read?
Answer: 71%

Question: With `COc1ccc(NC(=O)c2c(NC(=O)C(F)(F)F)sc3c2CCCCC3)cc1` as the compound, how does the survival read?
Answer: -1% (active)

Question: `CCOC(=O)c1noc2ncn(CC(=O)Nc3ccc(C)c(F)c3)c(=O)c12` was tested. Which survival did it give?
Answer: 72%

Question: `CCN(Cc1ccccc1)S(=O)(=O)c1ccc(F)c(C(=O)Nc2cc(C)ccc2OC)c1` was tested. Which survival did it give?
Answer: 120%

Question: Which survival does the source give for `Cc1ccc(Cl)cc1NC(=O)C(NS(=O)(=O)c1ccc2c(c1)CCC(=O)N2)c1ccccc1` (stereo unspecified) here?
Answer: 70%

Question: `CCc1ccc(-c2cn3c(n2)SCC3)cc1` was tested. Which survival did it give?
Answer: 111%

Question: `CCN(CCCNC(=O)CN1N=C(c2ccc(OC)cc2)CCC1=O)c1cccc(C)c1` was tested. Which survival did it give?
Answer: 124%

Question: With `CCN(c1ccc(C)cc1C)S(=O)(=O)c1nnc(NC(=O)c2ccc(F)cc2)s1` as the compound, how does the survival read?
Answer: 20%

Question: Which survival does the source give for `Cc1nn(-c2ccccc2)c(OC(=O)C(C)C)c1Sc1ccc(Cl)cc1` here?
Answer: 39%

Question: With `CC(C)Nc1nc2c(-c3cccc(Br)c3)nnn2c2ccccc12` as the compound, how does the survival read?
Answer: 74%

Question: With `COc1cc(CN(CC2CCCO2)C(=O)c2ccc(F)cc2)cc(OC)c1OC` (stereo unspecified) as the compound, how does the survival read?
Answer: 86%

Question: How did the survival turn out when `COc1cccc(C(=O)Nc2nc3nc(C)c(Cc4ccccc4)c(=O)n3[nH]2)c1` was run?
Answer: 105%

Question: How did the survival turn out when `CC(NC(=O)c1ccc(CSc2nc3ccncc3n2Cc2ccc(F)cc2)cc1)c1ccccc1` (stereo unspecified) was run?
Answer: 92%

Question: Which survival does the source give for `CC(=O)NCCc1nc2ccccc2n1CCCCOc1ccc(Cl)cc1` here?
Answer: 95%

Question: For `CCOc1ccc(C(=O)NCC(c2ccco2)S(=O)(=O)c2ccc(C)cc2)cc1` (stereo unspecified), which survival is on record?
Answer: 85%

Question: `CCN1c2ccccc2-c2nc(SCC(=O)NCc3ccccc3)ncc2S1(=O)=O` was tested. Which survival did it give?
Answer: 74%

Question: How did the survival turn out when `COc1cc(-c2noc(CCC(=O)Nc3cc(C)ccc3C)n2)cc(OC)c1OC` was run?
Answer: 82%

Question: For `Cc1ccc(NC(=O)Cn2c(=O)n(Cc3ccco3)c(=O)c3ccc(C(=O)NC4CCCC4)cc32)c(C)c1`, which survival is on record?
Answer: 87%

Question: `CCc1ccc(NC(=O)C2CCCN(S(=O)(=O)c3ccc(F)cc3)C2)cc1` (stereo unspecified) was tested. Which survival did it give?
Answer: 75%

Question: How did the survival turn out when `COc1ccc(-c2noc(CSc3nc4ccc(C)cc4[nH]3)n2)cc1` was run?
Answer: 47%

Question: For `COc1cc(NC(=O)c2noc3c2CC(C(C)(C)C)CC3)cc(OC)c1OC` (stereo unspecified), which survival is on record?
Answer: 68%

Question: Which survival does the source give for `CCCCN(CC)CCNC(=O)c1cn(CCOC)c(=O)c2c1c1ccccc1n2C` here?
Answer: 89%

Question: `N#Cc1ccc(S(=O)(=O)N2CCC(Oc3cccc(C(F)(F)F)c3)CC2)cc1` was tested. Which survival did it give?
Answer: 84%

Question: With `COc1ccc(NC(=O)c2c(NCc3cccs3)sc3c2CCCC3)cc1` as the compound, how does the survival read?
Answer: 80%

Question: Which survival does the source give for `Cc1ccc2oc(-c3ccc(C)c(NC(=O)C(C)(C)Oc4ccc(Cl)cc4)c3)nc2c1` here?
Answer: 43%

Question: `COc1ccc(-c2cc(C(=O)N3CCN(c4ccccc4)CC3)no2)cc1` was tested. Which survival did it give?
Answer: 16% (active)

Question: With `COC(=O)c1ccc(NS(=O)(=O)c2ccc3[nH]c4c(c3c2)CCCC4)cc1` as the compound, how does the survival read?
Answer: 1% (active)

Question: How did the survival turn out when `CCN(CC)S(=O)(=O)c1ccc2c(c1)N(CC(=O)Nc1c(C)cccc1C)C(=O)C1CCCN21` (stereo unspecified) was run?
Answer: 73%

Question: With `CC(C)NC(=O)C1CCCN(c2ncnc3c2nc2n3CCCCC2)C1` (stereo unspecified) as the compound, how does the survival read?
Answer: 73%
